Out of some 39,000 compounds screened, about 3,300 (8.5%) were called active. What follows is part of a selection rich in actives, with near analogues and random picks from the rest.

We go through 45 compounds from the antibiotic and cytotoxicity screens of Wong et al. (2023).

The experiment concerns HepG2. The experiment can be described thus: cytotoxicity call (relative viability < 0.9). The note with it: 10 µM.
With `O=C(NCc1cccc(F)c1)[C@H]1[C@H](CO)[C@H]2Cn3c(cccc3=O)[C@@H]1N2C(=O)c1cnccn1`, the cytotoxicity call is “inactive”. On to `CCC(=O)Nc1ccc2c(c1)OC[C@@H](C)N(C(=O)CN1CCOCC1)C[C@@H](C)[C@H](OC)CN(C)C2=O`, for which the cytotoxicity call was “inactive”. `CC(C)NC(=O)N(C)C[C@@H]1Oc2ccc(NC(=O)CCCN(C)C)cc2C(=O)N([C@@H](C)CO)C[C@@H]1C`: the cytotoxicity call was “inactive”. Under `C[C@H]1CN([C@@H](C)CO)C(=O)c2cccc(NS(C)(=O)=O)c2O[C@H]1CN(C)C(=O)NC1CCCCC1` stands “inactive”; under `Cc1ccc(S(=O)(=O)Nc2ccc3c(c2)CC(=O)N([C@@H](C)CO)C[C@H](C)[C@@H](CN(C)S(C)(=O)=O)O3)cc1`, “inactive”.

Consider `C[C@@H]1CCCCO[C@@H](CN(C)S(=O)(=O)c2ccc(F)cc2)[C@H](C)CN([C@H](C)CO)C(=O)c2cc(NC(=O)NC3CCCCC3)ccc2O1`, for which the cytotoxicity call is “active”. For the compound `CCC(=O)N(C)C[C@@H]1Oc2ncc(C#C[C@H](C)O)cc2C(=O)N([C@@H](C)CO)C[C@H]1C`, the cytotoxicity call is “inactive”. With `Cc1cc(C(=O)Nc2cccc3c2O[C@@H](CN(C)C(=O)Nc2ccc4c(c2)OCO4)[C@@H](C)CN([C@@H](C)CO)C3=O)n(C)n1`, the cytotoxicity call is “active”.

`C[C@@H]1CN([C@H](C)CO)S(=O)(=O)c2ccc(C#Cc3cccc(F)c3)cc2O[C@H]1CN(C)S(=O)(=O)c1ccccc1F`: the cytotoxicity call was “inactive”.

`C[C@@H]1CCCCO[C@@H](CN(C)Cc2ccc(C(F)(F)F)cc2)[C@@H](C)CN([C@H](C)CO)C(=O)c2cc(NC(=O)Cc3ccccc3)ccc2O1`: the cytotoxicity call was “active”. As for `O=C(C[C@H]1C[C@H]2c3cc(NS(=O)(=O)c4ccc(F)cc4)ccc3O[C@H]2[C@H](CO)O1)NCc1cccnc1`, the entry is “inactive”; as for `C[C@@H]1CCCCO[C@H](CN(C)S(=O)(=O)c2cccs2)[C@@H](C)CN([C@H](C)CO)C(=O)c2cc(NC(=O)Nc3ccc(F)cc3)ccc2O1`, “inactive”; as for `CC(C)C#Cc1ccc2c(c1)O[C@@H](CN(C)S(=O)(=O)c1cn(C)cn1)[C@H](C)CN([C@H](C)CO)S2(=O)=O`, “inactive”. Under `C[C@@H]1CN([C@@H](C)CO)C(=O)c2c(c3ccccc3n2C)-c2ccccc2CO[C@H]1CN(C)Cc1cccc(F)c1` stands “inactive”; under `NC(=O)Cn1nnc(-c2ccccc2)n1`, “inactive”. As for `C[C@H](CO)N1C[C@H](C)[C@@H](CN(C)S(=O)(=O)c2cccs2)Oc2ccc(NC(=O)Nc3cccc4ccccc34)cc2C1=O`, the entry is “inactive”; as for `Cc1ccc(S(=O)(=O)N(C)C[C@H]2Oc3c(NC(=O)c4ccncc4)cccc3C(=O)N([C@H](C)CO)C[C@@H]2C)cc1`, “inactive”. As for `CCCN(CCC)C(=O)C(CCC(=O)O)NC(=O)c1ccccc1` (stereo not given), the cytotoxicity call was “inactive”. On to `N[C@H]1CCCN(Cc2cccc(O)c2)C1`, for which the cytotoxicity call was “inactive”.

Consider `COC1=C(CC=C(C)C)C(=O)c2ccccc2C1=O`, for which the cytotoxicity call was “active”.

As to `Cc1ccc(S(=O)(=O)N(C)C[C@@H]2Oc3ccc(NS(=O)(=O)c4c(C)noc4C)cc3C(=O)N([C@@H](C)CO)C[C@H]2C)cc1`, the cytotoxicity call is “inactive”. Turning to `O=C1CCC(=O)N1c1nccs1`, the cytotoxicity call was “active”.

In the case of `C[C@H](CO)N1C[C@H](C)[C@H](CN(C)C(=O)C2CCOCC2)Oc2cc(C#Cc3ccncc3)ccc2S1(=O)=O`, the cytotoxicity call was “inactive”. As for `C[C@H]1CN([C@@H](C)CO)C(=O)c2cc(NC(=O)Cn3cnnn3)ccc2O[C@@H]1CN(C)S(=O)(=O)c1ccc(Cl)cc1`, the cytotoxicity call is “inactive”. Under `O=C(C[C@H]1C[C@H]2c3cc(NC(=O)NC4CCCC4)ccc3O[C@H]2[C@H](CO)O1)NCc1ccc(-c2ccccc2)cc1` stands “inactive”; under `CCc1nc2ccc(C(=O)N3CCN(S(=O)(=O)CC)CC3)cn2c1N(C=O)Cc1ccc(OC)cc1`, “inactive”. In the case of `CC(C)NC(=O)N(C)C[C@@H]1Oc2ccc(NC(=O)Nc3ccc4c(c3)OCO4)cc2C(=O)N([C@H](C)CO)C[C@H]1C`, the cytotoxicity call was “inactive”.

On to `C[C@H]1CCCCO[C@H](CN(C)S(=O)(=O)c2cn(C)cn2)[C@@H](C)CN([C@@H](C)CO)C(=O)c2cc(NC(=O)Nc3ccc(C(F)(F)F)cc3)ccc2O1`, for which the cytotoxicity call was “inactive”.

Turning to `Cc1ccc(S(=O)(=O)N[C@@H]2CC[C@@H](CCNC(=O)CN3CCOCC3)O[C@@H]2CO)cc1`, the cytotoxicity call was “inactive”. `COCC(=O)Nc1ccc2c(c1)C(=O)N(C)C[C@@H](OC)[C@H](C)CN(Cc1ccccc1F)[C@H](C)CO2`: the cytotoxicity call is “inactive”. For the compound `CCSC(=S)N[C@H]1CCS(=O)(=O)C1`, the cytotoxicity call is “inactive”. Turning to `C[C@@H]1CN([C@@H](C)CO)C(=O)c2cc(NC(=O)Cc3cn(C)c4ccccc34)ccc2O[C@H]1CN(C)Cc1ccc(Cl)c(Cl)c1`, the cytotoxicity call is “active”. Under `COc1ccc2c3c([nH]c2c1)[C@H](CO)N(C[C@]13CCN(CC1)C(=O)Nc1cccc(c1)F)C(=O)c1ccc(cc1)F` stands “inactive”; under `COc1ccc(NC(=O)N(C)C[C@@H]2OCCCC[C@H](C)Oc3ccc(NS(=O)(=O)c4ccccc4)cc3C(=O)N([C@@H](C)CO)C[C@@H]2C)cc1`, “inactive”; under `CC(C)N1C[C@H](C)[C@@H](CN(C)Cc2ccc(Oc3ccccc3)cc2)Oc2c(NC(=O)c3ccccn3)cccc2C1=O`, “inactive”. Regarding `COC(=O)c1c(C(=O)OC)c2n(c(=O)c1-c1ccccc1)[C@@H]1c3ccccc3O[C@@](CO)([C@@H]1CO)N2C`, the cytotoxicity call is “inactive”. Under `C[C@H](CO)N1C[C@H](C)[C@@H](CN(C)S(=O)(=O)c2cn(C)cn2)Oc2ncc(/C=C/c3ccccc3)cc2C1=O` stands “inactive”.

Consider `C[C@@H]1CN([C@@H](C)CO)C(=O)c2cccc(NC(=O)C3CCCCC3)c2O[C@H]1CN(C)S(=O)(=O)c1cn(C)cn1`, for which the cytotoxicity call is “inactive”.

As to `C[C@@H]1CCCCO[C@H](CN(C)C(=O)Nc2ccc(C(F)(F)F)cc2)[C@H](C)CN([C@@H](C)CO)C(=O)c2cc(NC(=O)CCC(F)(F)F)ccc2O1`, the cytotoxicity call is “active”. Take `C[C@H]1CN([C@@H](C)CO)C(=O)Cc2cc(NC(=O)Nc3ccccc3)ccc2O[C@H]1CN(C)Cc1ccc(Oc2ccccc2)cc1`: the cytotoxicity call is “active”. Turning to `Cc1noc(C)c1S(=O)(=O)N(C)C[C@@H]1Oc2ccc(NC(=O)Cc3cn(C)c4ccccc34)cc2CC(=O)N([C@@H](C)CO)C[C@@H]1C`, the cytotoxicity call was “inactive”. Turning to `COc1ccc(S(=O)(=O)N2C[C@@H](O)COC[C@H]3O[C@H](CC(=O)N[C@H]4CCN(Cc5ccccc5)C4)CC[C@@H]32)cc1`, the cytotoxicity call was “inactive”.

As for `COc1ccc(NC(=O)N(C)C[C@@H]2OCCCC[C@H](C)Oc3ccc(NC(=O)Nc4ccc(C(F)(F)F)cc4)cc3C(=O)N([C@@H](C)CO)C[C@@H]2C)cc1`, the cytotoxicity call is “inactive”.

In the case of `CCS(=O)(=O)Nc1ccc2c(c1)C(=O)N(C)[C@@H]1CC[C@H](CC(=O)NCc3ccc(OC)cc3)O[C@@H]1CO2`, the cytotoxicity call was “inactive”. With `C[C@@H]1CN([C@@H](C)CO)C(=O)c2cccc(NC(=O)C3CCOCC3)c2O[C@H]1CN(C)C(=O)Nc1ccc2c(c1)OCO2`, the cytotoxicity call is “inactive”.
